Results from PubChem BioAssay (Tox21).
A number with no mark means an inactive call. A call without a number means that no potency is given here. The source made the active and inactive calls. Calls come from the whole dose curve; as a rule, active = well fitted activation curve with a large enough effect in the repeat runs; inconclusive = weak or mixed curves; inactive = flat fitted curve, though single readings scatter.

Test: A CellTox Green Cytotoxicity Assay to monitor cytotoxicity in HepG2 cells - 0 hour (AID 1224882); note: nearly all actives have a fitted effect of over 35% in size
Details: CellTox Green fluorescence; series mostly up to 76.8 µM
Description: National Center for Advancing Translational Sciences [NCATS]
NIH Chemical Genomics Center [NCGC]
U.S. Environmental Protection Agency [EPA]
National Institutes of Environmental Health Sciences [NIEHS]
National Toxicology Program [NTP]
Cell-based models are critical for drug discovery. Determining the natural cytotoxic effects resulting from test compounds is an essential research activity. A CellTox Green Cytotoxicity Assay to monitor cytotoxicity in real time of continues cell culture during 40 hours of the compound treatment was used to screen Tox21 10K library compounds in HepG2 cells. CellTox Green Cytotoxicity Assay is a nonlytic, homogeneous, biofluorescent method to measure cytotoxicity in cell culture after experimental manipulation. The assay system uses a proprietary asymmetric cyanine dye that is excluded from viable cells but preferentially stains the dead cell's DNA. […] Viable cells produce no appreciable increases in fluorescence. Therefore, the fluorescence signal produced by the binding interaction with dead cell DNA is proportional to cytotoxicity.
The mixture of HepG2 cell suspension and reagents were dispensed at 600cells/6 ul/well in 1536-well tissue culture treated black solid bottom plates using a Multidrop dispenser. After the assay plates were incubated at a 37 C/5% CO2 incubator for 5 hours, 23 nL of compounds dissolved in DMSO, positive and negative controls was transferred to the assay plate by a pintool work station. The plates were incubated at 37 C for 40 hours. The fluorescence intensity were measured at 0h, 8h, 16h, 24h, 32h and 40h time points using ViewLux plate reader during compound treatment.
Potency is the fitted concentration of half-maximal effect.

**Q.** With `Cc1cc(C(C)(C)c2ccc(O)c(C)c2)ccc1O` as the compound, how does the Potency read?
**A.** The Potency was “inactive”.

**Q.** Which Potency does the source give for `C[C@]12CC[C@@H](O)C[C@@H]1CC[C@@H]1[C@@H]2CC[C@]2(C)C(=O)CC[C@@H]12` here?
**A.** Its Potency is “inactive”.

**Q.** For `Clc1ccccc1-c1ccccc1Cl`, which Potency is on record?
**A.** The Potency was “inactive”.

**Q.** Which Potency does the source give for `OC(Cc1ccccc1Cl)(Cn1[nH]cnc1=S)C1(Cl)CC1` (centres undefined) here?
**A.** The Potency was “inactive”.

**Q.** For `Oc1c(I)cc(I)cc1I`, which Potency is on record?
**A.** The Potency was “inactive”.

**Q.** With `CO/C=C(/C(=O)OC)c1ccccc1Oc1cc(Oc2ccccc2C#N)ncn1` as the compound, how does the Potency read?
**A.** Its Potency is “inactive”.

**Q.** For `CCOC(=O)C(O)(c1ccc(Cl)cc1)c1ccc(Cl)cc1`, which Potency is on record?
**A.** The Potency was “inactive”.

**Q.** For `CN1CSC(=S)N(C)C1`, which Potency is on record?
**A.** The Potency was “inactive”.

**Q.** Which Potency does the source give for `CC1COC(Cn2cncn2)(c2ccc(Oc3ccc(Cl)cc3)cc2Cl)O1` (centres undefined) here?
**A.** Its Potency is “inactive”.

**Q.** For `c1ccc2c(c1)Sc1ccccc1N2CC1CN2CCC1CC2` (centres undefined), which Potency is on record?
**A.** The Potency was “inactive”.

**Q.** For `O=C(c1ccccc1)C(Cl)Cl`, which Potency is on record?
**A.** The Potency was “inactive”.

**Q.** With `COc1cc(OC)c(OC)cc1C=O` as the compound, how does the Potency read?
**A.** The Potency was “inactive”.

**Q.** With `Cc1nnc2n1-c1sc(CCc3ccc(CC(C)C)cc3)cc1C(c1ccccc1Cl)=NC2C` (centres undefined) as the compound, how does the Potency read?
**A.** Its Potency is “inactive”.

**Q.** Which Potency does the source give for `CC(c1ccccc1)(c1ccc(O)cc1)c1ccc(O)cc1` here?
**A.** The Potency was “inactive”.

**Q.** For `ClC1=C(Cl)[C@]2(Cl)[C@@H]3[C@@H](Cl)[C@H]4O[C@H]4[C@@H]3C1(Cl)C2(Cl)Cl`, which Potency is on record?
**A.** Its Potency is “inactive”.

**Q.** Which Potency does the source give for `COc1ccc(C(c2ccc(OC)cc2)C(Cl)(Cl)Cl)cc1` here?
**A.** The Potency was “inactive”.

**Q.** For `Cc1ccc2nc3sc(=O)sc3nc2c1`, which cytotoxicity is on record?
**A.** Its cytotoxicity is 0.753% [at 15.8 µM].

**Q.** For `N#Cc1cc([N+](=O)[O-])ccc1N`, which Potency is on record?
**A.** Its Potency is “inactive”.

**Q.** For `Nc1ccc([N+](=O)[O-])cc1`, which Potency is on record?
**A.** The Potency was “inactive”.

**Q.** For `O=S(=O)(C(Cl)(Cl)Cl)C(Cl)(Cl)Cl`, which Potency is on record?
**A.** The Potency was “inactive”.

**Q.** Which Potency does the source give for `O=C1C(I)=CC(=C(c2cc(I)c(O)c(I)c2)c2ccccc2C(=O)O)C=C1I` here?
**A.** The Potency was “inactive”.

**Q.** With `Cc1cc(C)c(C(=O)P(=O)(c2ccccc2)c2ccccc2)c(C)c1` as the compound, how does the Potency read?
**A.** The Potency was “inactive”.

**Q.** Which Potency does the source give for `O=[N+]([O-])c1c(Cl)c(Cl)cc(Cl)c1Cl` here?
**A.** Its Potency is “inactive”.

**Q.** Which Potency does the source give for `Cc1ccc(N(SC(F)(Cl)Cl)S(=O)(=O)N(C)C)cc1` here?
**A.** The Potency was “inactive”.

**Q.** With `O=C(Nc1ccccc1-c1ccc(Cl)cc1)c1cccnc1Cl` as the compound, how does the Potency read?
**A.** The Potency was 41.2 µM (active).

**Q.** With `CCN(CC)C(=O)Cl` as the compound, how does the Potency read?
**A.** Its Potency is “inactive”.

**Q.** With `CNC(=O)Oc1cc(C)c(SC)c(C)c1` as the compound, how does the Potency read?
**A.** Its Potency is “inactive”.

**Q.** With `ClC(Cl)=C(c1ccc(Cl)cc1)c1ccccc1Cl` as the compound, how does the Potency read?
**A.** The Potency was “inactive”.

**Q.** Which Potency does the source give for `OCC(c1ccc(Cl)cc1)c1ccc(Cl)cc1` here?
**A.** The Potency was “inactive”.
